Potency and outcome data for 16 compounds are collected here from PubChem BioAssay (Tox21).

The nature of test [1]: qHTS assay to identify small molecule agonists of the vitamin D receptor (VDR) signaling pathway - cell viability counter screen (AID 743224; active = well fitted curve in the direction sought with a large enough effect in the repeat runs; an effect the other way counts as inactive or inconclusive; note: nearly all actives have a fitted effect of over 50% in size; note: potency is the fitted concentration of half-maximal effect). In outline:
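Cells: VDR-bla, 2,000/well, settled 4 h. Treatment: compounds in DMSO, 16 h, 37C/5% CO2. Readout: CellTiter-Glo luminescence after 30 min RT.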
In general terms: qHTS replaces the single test concentration by a dilution series.

A short description of test [2]: qHTS assay to identify small molecule antagonists of the vitamin D receptor (VDR) signaling pathway - cell viability counter screen (AID 743225; active = well fitted curve in the direction sought with a large enough effect in the repeat runs; an effect the other way counts as inactive or inconclusive; note: nearly all actives have a fitted effect of over 50% in size; note: potency is the fitted concentration of half-maximal effect). In outline: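 Same-well multiplex: following 16 h treatment of HEK 293T cells carrying a UAS-driven beta-lactamase reporter with compound and agonist (3 nM final), and a 2 h FRET substrate step, CellTiter-Glo was added and luminescence read after 30 min.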

A short description of test [3]: qHTS assay to identify small molecule agonists of the NFkB signaling pathway - cell viability counter screen (AID 1159515). Note: series mostly up to about 61 µM; nearly all actives have a fitted effect of over 55% in size. In outline: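 Cells are seeded (2,000 NFkB-bla ME-180 per well), rested overnight, and dosed with DMSO-dissolved compounds for 5 hr at 37 C. Viability is then read by CellTiter-Glo luminescence after 30 min at room temperature.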
Test [4] is described as follows: qHTS assay to identify small molecule agonists of the endoplasmic reticulum stress response signaling pathway (AID 1159516; active = well fitted activation curve with a large enough effect in the signal ratio in the repeat runs, not every such curve was filed as active; the % refers to the signal ratio). In outline:
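Cells are seeded at 1,500 per well and incubated overnight. Compounds in DMSO are added for 5 hr at 37 C, then beta-lactamase FRET substrate for 2 hr at room temperature, and fluorescence at 460 and 530 nm is measured.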

The nature of test [5]: qHTS assay to identify small molecule agonists of the endoplasmic reticulum stress response signaling pathway - cell viability counter screen (AID 1159517).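 Note: HeLa cells carrying an ER stress response element beta-lactamase reporter; series mostly up to about 61 µM; nearly all actives have a fitted effect of over 50% in size.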 Put shortly: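 ESRE-bla HeLa cells (1,500/well) were plated overnight at 37 C and exposed to compounds for 5 hr. After the 2 hr beta-lactamase substrate read, CellTiter-Glo went into the same wells, and luminescence was read after 30 min at room temperature.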

A short description of test [6]: qHTS assay to identify small molecule antagonists of the retinoid-related orphan receptor gamma (ROR-gamma) signaling pathway - cell viability counter screen (AID 1159520; active = well fitted curve in the direction sought with a large enough effect in the repeat runs; an effect the other way counts as inactive or inconclusive; note: nearly all actives have a fitted effect of over 50% in size). Put shortly:
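Cytotoxicity was read from cellular ATP (CellTiter-Glo luminescence) after 16 hr at 37 C with 1 uM doxycycline induction. The inducer was added 2 hr after compound transfer to Tet-on ROR gamma CHO cells.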

Test [7] has as its target Nuclear receptor ROR-gamma (Homo sapiens) (UniProt P51449). Nature of the test: qHTS assay to identify small molecule antagonists of the retinoid-related orphan receptor gamma (ROR-gamma) signaling pathway (AID 1159521; active = well fitted curve in the direction sought with a large enough effect in the repeat runs; an effect the other way counts as inactive or inconclusive; note: nearly all actives have a fitted effect of over 50% in size; note: potency is the fitted concentration of half-maximal effect). In outline:
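Inducible-expression reporter assay: doxycycline (1 uM final) switched on RORγ in CHO cells bearing a ROR response element-luciferase construct, with test compounds present from 2 h beforehand. Decreased luminescence after 16 h defined antagonist activity.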

The nature of test [8]: qHTS assay to identify small molecule agonists of the AP-1 signaling pathway - cell viability counter screen (AID 1159525). Note: nearly all actives have a fitted effect of over 55% in size. Note: potency is the fitted concentration of half-maximal effect. In outline: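 Intracellular ATP by Cell Titer Glo luminescence (30 min, RT) in the same ME-180 AP-1-bla wells after the 5 h compound exposure at 37 °C. Normalised to tetra n-octyl ammonium bromide and DMSO controls.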
Test [9] is described as follows: qHTS assay to identify small molecule agonists of the AP-1 signaling pathway (AID 1159526).
The target of test [10] is Retinoic acid receptor RXR-alpha (Homo sapiens) (UniProt P19793). Nature of the test: qHTS assay to identify small molecule agonists of the RXR signaling pathway (AID 1159527). Note: nearly all actives have a fitted effect of over 35% in size. In outline: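 Compounds in DMSO were added to RXR-alpha-UAS-bla HEK 293T cells kept in 2% charcoal-stripped serum, and incubated 16 hr at 37 C with 5% CO2. Reporter signal came from a 2 hr B/G FRET substrate step.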
Chain of Retinoic acid receptor RXR-alpha (Homo sapiens) (P19793 whole entry, looked up): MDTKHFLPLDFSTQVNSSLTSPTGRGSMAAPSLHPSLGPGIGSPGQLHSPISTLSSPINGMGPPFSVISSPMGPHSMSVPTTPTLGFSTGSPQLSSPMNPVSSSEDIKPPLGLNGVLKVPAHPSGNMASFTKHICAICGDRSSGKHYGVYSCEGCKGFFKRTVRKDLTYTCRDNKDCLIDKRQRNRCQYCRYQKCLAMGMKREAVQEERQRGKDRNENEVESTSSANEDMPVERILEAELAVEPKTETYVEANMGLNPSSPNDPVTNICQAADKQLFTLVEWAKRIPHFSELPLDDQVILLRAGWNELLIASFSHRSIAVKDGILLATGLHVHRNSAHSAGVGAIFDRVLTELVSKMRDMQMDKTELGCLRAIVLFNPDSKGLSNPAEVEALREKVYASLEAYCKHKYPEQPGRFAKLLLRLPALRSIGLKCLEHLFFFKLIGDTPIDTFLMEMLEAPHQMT

Values joined by “and” are separate entries in the source; they are usually repeats but may differ in a detail not shown here. Equal values may be shown once. Inconclusive results are not listed. A structure can be active in one record and inactive in another. Active and inactive are the calls of the source. Unless noted, calls come from the whole dose curve.

For `O=C(O)C1=NN(c2ccc(S(=O)(=O)O)cc2)C(=O)C1`, the Potency entry in test [1], in test [2], in test [3], in [4], in [5] and in test [6] was “inactive” in each case. Moreover, the Potency entry in [7], in test [8] and in [10] was “inactive” each time. Also, in test [9], the result was inactive.

On to `COc1ccc([C@@H]2CC(=O)c3c(O)cc(O[C@@H]4O[C@H](CO[C@@H]5O[C@@H](C)[C@H](O)[C@@H](O)[C@H]5O)[C@@H](O)[C@H](O)[C@H]4O)cc3O2)cc1OC`, for which the Potency result in [1], in test [2], in test [3], in [4], in test [5] and in [6] was “inactive” each time. The Potency result in [7], in test [8] and in [10] was “inactive” in each case. Moreover, the compound was called inactive in test [9].

As for `CCCCCCCCO`, the Potency entry in [1], in [2], in test [3], in [4], in [5] and in test [6] was “inactive” in each case. Also, the Potency entry in test [7], in test [8] and in test [10] was “inactive” throughout. In addition, the outcome in test [9] was inactive.

Take `c1cnc2c(c1)ccc1cccnc12`: the Potency in [1] was 1.97 µM (active) and 2.75 µM (active) and 436 nM (active); in test [2], 5.49 µM (active) and 7.76 µM (active); in test [7] it was 1.95 µM (active) and 5.45 µM (active) and 6.11 µM (active). Further, the Potency entry in test [3], in test [4], in [5], in [6] and in test [8] was “inactive” each time.

Turning to `Cc1ccccc1Cl`, the Potency entry in test [1], in test [2], in [3], in [4], in test [5] and in test [6] was “inactive” in each case. The Potency result in [7], in [8] and in [10] was “inactive” each time. The result in [9] was inactive.

For the compound `N#CCC(=O)O`, the Potency result in test [1], in [2], in test [3], in test [4], in [5] and in [6] was “inactive” in each case. Moreover, the Potency entry in [7], in test [8] and in test [10] was “inactive” each time. For the same compound, the compound was called inactive in [9].

On to `CC(COCC(C)OC(=O)c1ccccc1)OC(=O)c1ccccc1` (stereo not given), for which the Potency result in test [1], in test [2], in [3], in [4], in test [5] and in test [6] was “inactive” each time. Moreover, the Potency result in test [7] and in test [8] was “inactive” in each case. Further, the call in [9] was inactive.

`Clc1cccc(Cl)c1NC1=NCCN1`: the Potency result in [1], in [2], in test [3], in test [4], in [5] and in test [6] was “inactive” each time. In addition, the Potency result in test [7], in [8] and in test [10] was “inactive” in each case. Moreover, the result in test [9] was inactive.

As for `CN1CCCC1=O`, the Potency entry in [1], in test [2], in test [3], in test [4], in test [5] and in test [6] was “inactive” each time. The Potency result in [7], in [8] and in test [10] was “inactive” in each case. For the same compound, the call in test [9] was inactive.

With `CC1=CC(=O)CC(C)(C)C1`, the Potency result in test [1], in test [2], in test [3], in test [4], in test [5] and in test [6] was “inactive” each time. In test [10], the Potency entry is “inactive”. Further, the Potency in test [7] was 2.5 µM (active) and inactive; in test [8], 25.3 µM (active) and inactive. In test [9], the compound was classed as inactive.

Regarding `CCc1cccc(CC)c1N`, the Potency result in test [1], in [2], in test [3], in test [4], in [5] and in [6] was “inactive” in each case. In addition, the Potency result in [7], in [8] and in test [10] was “inactive” each time. Also, in [9], the result was inactive.

Turning to `CN1Cc2c(N)cccc2C(c2ccccc2)C1` (stereo not given), the Potency entry in test [1], in [2], in test [3], in test [4], in [5] and in [6] was “inactive” throughout. In addition, the Potency entry in [7], in test [8] and in test [10] was “inactive” each time. In [9], the compound was called inactive.

Regarding `CC(=O)OCc1ccc2c(c1)OCO2`, the Potency entry in test [1], in test [2], in test [3], in test [4], in test [5] and in [6] was “inactive” throughout. The Potency entry in test [7], in [8] and in test [10] was “inactive” throughout. For the same compound, the call in test [9] was inactive.

In the case of `CC(=O)OCCC(C)C`, the Potency entry in test [1], in test [2], in test [3], in test [4], in [5] and in test [6] was “inactive” in each case. The Potency result in [7], in [8] and in test [10] was “inactive” throughout. Besides, in [9], the result was inactive.

As for `COc1ccc2cc3[n+](cc2c1OC)CCc1cc2c(cc1-3)OCO2`, the Potency entry in [1], in [3], in [4], in [5], in test [6] and in [7] was “inactive” throughout. For the same compound, in test [8], the Potency entry was “inactive”. Further, the compound was called inactive in test [9].

`O=[N+]([O-])c1cc(C(F)(F)F)ccc1Cl`: the Potency result in test [1], in test [2], in [3], in test [4], in test [5] and in [6] was “inactive” in each case. Besides, the Potency entry in [7], in test [8] and in test [10] was “inactive” in each case. In addition, the call in test [9] was inactive.
